# This is one part of a sample in which hits are shown more often than they occur.
# Marburg entry inh = inhibitors of Marburg virus binding or cell entry; Potency, µM (doses to about 37.8 µM), inactives show at the top dose activity change, negative = inhibition, hits mostly inhibitors; Marburg virus pseudotyped entry inhibition, cell reporter; 1.8% of 300,000 active; AID 540276; calls by dose curve; tested in HEK293 cells; note: potency is the fitted concentration of half-maximal effect; % is set by controls: 0 for no effect and ±100 for the full control effect
# Shiga toxin inh = Shiga toxin inhibition; Vero cells, Shiga toxin protein synthesis inhibition reporter; inhibition, % at 38.7 µM; 9.2% of 290,000 active; in the data active = inhibition mostly above about 28%, no sharp cut-off; inactive = mostly below about 43%; note: 0% is about no effect
# Lassa entry inh = blocks Lassa virus binding to or entry into cells. Lassa virus pseudotype entry inhibition, cell reporter. 1.2% of 300,000 active. Potency, µM (doses to about 37.9 µM), without a hit: at the top dose activity change, negative = inhibition, usual class: inhibitors. AID 540256; calls by dose curve; tested in HEK293 cells; note: potency is the fitted concentration of half-maximal effect; % is set by controls: 0 for no effect and ±100 for the full control effect; nearly all actives have a fitted effect of over 50% in size
# AMA1-RON2 inh = AMA1-RON2 (P. falciparum) interaction inhibition | AlphaScreen AMA1-biotinylated RON2 peptide binding | Potency, µM (doses to about 58.2 µM), without a hit: top-dose activity change, negative = inhibition, actives largely listed as inhibitors | 0.2% of 360,000 active | AID 720542; active = well fitted inhibition curve with a large enough effect; inconclusive = small, poorly fitted or top-dose-only effect; inactive = no such curve, though single readings can be large or run the other way;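 note: potency is the fitted concentration of half-maximal effect; 0% = vehicle wells and -100% = peptide control; nearly all actives have a fitted effect of over 45% in size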
#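 AMA1 (3D7) with his tag at 25 nM final met compounds first, then biotinylated RON2 peptide at 25 nM; detection used donor plus acceptor beads, 10 µg/mL apiece, read by AlphaScreen after 30 min at room temperature.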
# CHX counter = counter-screen for Shiga toxin inhibitors: cycloheximide protein synthesis inhibition; cell reporter, cycloheximide protein synthesis inhibition counterscreen; max response, %; 12% of 300,000 active; AID 2314; in the data active = max response mostly above about 13%, no sharp cut-off; inactive = mostly below about 14%; note: read at 38.3 µM for the half of the compounds with a filed dose; 0% is about no effect
# An asterisk follows results filed as active; ? = inconclusive; . = not tested or not shown; [ ] = another dose, or the depositor's remark.
SMILES,Marburg entry inh,Shiga toxin inh,Lassa entry inh,AMA1-RON2 inh,CHX counter
Cc1ccc(/C=C/S(=O)(=O)NCC(=O)OCC(=O)N2CC(=O)Nc3ccccc32)cc1,.,-8,.,-3%,-2
Cc1ccc2c(c1)cc1c(=O)n(Cc3cccc(Cl)c3)nc(C)n12,5%[46.1 µM],.,23%[46.1 µM],.,.
CC(C)/C=N/Nc1nc(-c2ccc(Br)cc2)cs1,?,54*,6%,-11%,31*
Nc1c(SCCC(=O)O)ccc2c1C(=O)c1ccccc1C2=O,.,36,.,-18%,21*
O=C(COC(=O)c1ccc(O)cc1)NC1CCCC1,.,16,.,7%,19
Fc1ccc(Nc2nc(N3CCOCC3)c3ccccc3n2)cc1,16µM*,2,?,-9%,-2
Oc1ccc(NCc2ccccc2OCc2ccccc2F)cc1,-3%[46.1 µM],5,?,?,-2
O=C(c1cc(-c2ccc(Cl)cc2)on1)N1CCCC1,?,90*,?,-4%,37*
Cc1nnc(N/N=C/c2ccccc2F)n1N,.,-6,.,37%,11
CCOC(=O)c1oc2c(c1C)/C(=N/O)CCC2,25%,66*,?,28%,41*
COC(=O)c1c(C)[nH]c(C(=O)OCc2csc(CC(=O)Nc3ccccc3C)n2)c1C,10µM*,.,-7%,2%,.
Fc1cccc(CSc2ccc(-c3ccco3)nn2)c1,23%,79*,5%,2%,67*
CC1CCc2nc(NC(=O)CN3CCOCC3)sc2C1 (centres undefined),?,68*,30%,9%,38*
CCCC/C(C)=N/NC(=O)Nc1ccccc1,9%,41*,10%,40%,18*
CCN1CCN(C(=O)CCc2nnc(CCc3ccc(OC)cc3)o2)[C@@H](C)C1=O,21%,30,4%,6%,23*
Cc1cccc(C)c1NC(=O)CNC(=O)C(C)NC(C)c1ccccc1Br (centres undefined),-3%,.,2%,14%[11.6 µM],.
CCc1noc(C)c1C(=O)OCC(=O)NCc1ccccc1OC,.,.,.,12%,.
Cc1ccc(-c2nnc(-c3ccccc3Br)o2)cc1,?,.,?,-1%,38*
CC(C)CCNC(=O)CN1C(=O)CCn2nc(-c3cn(C)c4ccccc34)cc21,.,.,0%[46.1 µM],.,.
O=C1CN(C(=S)NC(=O)c2ccccc2[N+](=O)[O-])CCN1,.,-7,.,21%,-1
CCCc1ccccc1OCCNS(=O)(=O)c1cc2c(cc1C)OCC(=O)N2,?,4,?,-4%,-4
O=C(CN1CCN(c2ccccn2)CC1)Nc1cccc(Cl)c1Cl,-31%,-9,7.1µM*,-27%,-3
Cc1ccnc(NC(=S)NC(=O)/C=C/c2ccco2)c1,?,138*,-25%,15%,70*
CN1CCN(C(=O)c2ccc(COc3ccc(Cl)cc3Cl)cc2)CC1,-8%,-7,25%,2%,13
O=C(Nc1nc2n(n1)C(c1ccc(F)cc1)C=C(c1ccc(Cl)cc1)N2)c1ccc([N+](=O)[O-])cc1 (centres undefined),2.8µM*,.,?,.,.
SMILES,Marburg entry inh,Shiga toxin inh,Lassa entry inh,AMA1-RON2 inh,CHX counter
Cc1cc(O)cc(C)c1C=Cc1cncc(C(=O)OC(C)(C)C)c1,.,.,0.79µM*,.,.
O=C1SC(SCc2ccccc2)=N/C1=C\c1ccco1,16%,48*,-4%,?,24
Clc1ccc(-n2nnc(-c3cccnc3Cl)n2)cc1Cl,.,54*,.,-3%,35*
COc1ccc(CC(=O)Nc2c(C(=O)N3CCN(c4ccccc4OC)CC3)oc3ccccc23)cc1OC,?,-13,?,-8%,-2
CS(=O)(=O)c1cccc(C(=O)Nc2ccc3c(c2)OCCCO3)c1,?,59*,4%[46.1 µM],7%,35*
COc1cccc(NC(=O)c2ccc(NCCCN3CC(C)CC(C)C3)c([N+](=O)[O-])c2)c1 (centres undefined),-27%[46.1 µM],-7,5%,2%,-4
O=C(Cc1cccs1)NCCc1ccc(Cl)cc1,.,-10,.,2%,-2
O=C(NCC1COc2ccccc2O1)c1ccc(Br)s1 (centres undefined),12%[46.1 µM],108*,-26%[46.1 µM],4%,23*
O=C(CSc1nnc(-c2ccccc2)o1)c1nnc(-c2ccccc2)o1,0%,-4,13%,28%,-3
CN(C)c1ccc(C(CNC(=O)COc2ccc(Cl)cc2)N2CCCC2)cc1 (centres undefined),.,3,.,-20%,-1
Cc1ccc(NC(=O)c2c(C(F)(F)F)nn(C)c2SCc2cccc(C(F)(F)F)c2)cc1C,?,51*,?,3%,20*
CCOc1ccc(NC(=O)c2cc3cc4ccc(OC)cc4nc3o2)cc1,?,-3,13%,-8%,-5
CCCCOc1ccc(C(=O)NCC(=O)NC2CC2)cc1,22%,.,-6%,29%,.
COc1ccc(Nc2nc(-c3ccc4c(c3)NC(=O)CO4)cs2)cc1,-18%[46.1 µM],128*,?,1%,27*
CCn1c(SCC(=O)N2CCC(C)CC2)nc2c(c1=O)SCC2,2%[46.1 µM],64,?,-8%,5
COc1ccc(Oc2ncc(CN3CCN(c4ccccc4)CC3)s2)cc1,4%,24,?,-8%,0
Cc1ccc(NC(=O)NC(=O)N(C(C)C)S(=O)(=O)c2ccc(C)cc2)cc1,.,31,.,-1%,23*
CC(C)c1ccc(OCC(=O)N(c2ccccn2)C2CCCCC2)cc1,?,19,-13%,-17%,17*
COc1ccccc1NC(=O)N1CCC(CN2CCc3ccccc3C2)CC1,.,.,14%[46.1 µM],.,.
CCOC(=O)c1sc(NC(=O)Nc2ccccc2)cc1C,16µM*,99*,14µM*,9%,152*
Cc1ccccc1C(=O)Nc1nnc(-c2ccc(C(C)(C)C)cc2)s1,7%,-9,12%,-3%,16*
COC(=O)N(C)C[C@H]1OCc2cnnn2CCCC(=O)N([C@@H](C)CO)C[C@H]1C,.,.,.,-5%,.
CCN(CC(=O)N1CCOCC1)S(=O)(=O)c1ccc(F)cc1,1%[46.1 µM],-6,-8%,6%,-9
O=C1/C(=C/c2cccc3ccccc23)CCCc2ccccc21,-3%[46.1 µM],51*,2%,-15%,29*
Cc1ccc(NC(=O)COc2coc(CN3CCc4ccccc43)cc2=O)cc1Cl,4%[46.1 µM],.,?,-10%,.
SMILES,Marburg entry inh,Shiga toxin inh,Lassa entry inh,AMA1-RON2 inh,CHX counter
COc1cccc(CN2CCN(S(=O)(=O)c3ccc(Cl)s3)CC2)c1,?,32,3%,-25%,13*
CNc1cncc(-c2cccc(C(=O)NC3CC3)c2)n1,.,.,.,4%,.
O=C(Cc1ccc(Cl)cc1)Nc1ccc(-c2nnc(-c3ccco3)o2)cc1,4%,15,?,?,-2
C#CCOC(=O)CCCNc1ccc([N+](=O)[O-])cc1[N+](=O)[O-],?,-14,3%,-14%,-3
CC(Oc1ccccc1)C(=O)NC1=NCCS1 (centres undefined),?,80*,?,17%,38*
COc1cc(OC)cc(C(=O)NCC2CCCN(Cc3cccc(C(C)=O)c3)C2)c1 (centres undefined),.,-4,.,-1%,1
COC(=O)/C(C#N)=C1/C=Cc2ccccc2N1C,20%,61*,1%,-9%,26*
CCCCCn1c(=O)c2ccccc2n2c(CCl)nnc12,-14%[14.2 µM],35,-8%,3%,33*
Cc1ccc(S(=O)(=O)N2CCCN(C(=O)CNC(=O)c3cccc(C)c3)CC2)cc1,.,.,.,0%,.
Cc1ccc(C)c(CN2CCN(c3ncccn3)CC2)c1,-27%[46.1 µM],-3,5%[46.1 µM],-29%,2
CC(=O)c1ccc(N2CCN(c3ncnc4c3cnn4-c3cc(Cl)ccc3C)CC2)cc1,.,.,0%[46.1 µM],.,.
CCOC(=O)C1(C)CCN1C(=O)c1ccccc1OC(F)(F)F (centres undefined),.,.,.,11%,.
O=C(CN1C(=O)CCc2cc(S(=O)(=O)N3CCOCC3)ccc21)NCc1ccccc1Cl,.,.,5%[46.1 µM],.,.
